Data taken from PubChem BioAssay (NCATS).
Values joined by “and” are separate entries in the source; they are usually repeats but may differ in a detail not shown here. Identical values can stand only once. Inconclusive results are not listed. Active and inactive are the calls of the source. Calls come from the whole dose curve; as a rule, active = well fitted inhibition curve with a large enough effect; inconclusive = small, poorly fitted or top-dose-only effect; inactive = flat fitted curve, though single readings scatter.
% is set by controls: 0 for no effect and ±100 for the full control effect.

What follows are compounds tested on HaCat (assay: Cytotoxic Profiling of Annotated Libraries Using Quantitative High-Throughput Screening (AID 1296008; note: nearly all actives have a fitted effect of over 60% in size)). Conditions: Five cell lines viability, CellTiter-Glo ATP luminescence, 48-72 h; max response: hits give low values.
Procedure, shortened: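 Cells exposed to compounds for 48 or 72 hr at 37 degrees Celsius. Viability read as ATP-coupled luminescence with CellTiter-Glo after 10 min at room temperature.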
CCc1c(C(=O)C(N)=O)c2c(OCC(=O)OC)cccc2n1Cc1ccccc1 was tested, and the max response was -4% (inactive).
For CCN1C[C@]2(COC(=O)c3ccccc3N3C(=O)C[C@H](C)C3=O)CC[C@H](OC)[C@@]34[C@@H]5C[C@H]6[C@H](OC)[C@@H]5[C@](O)(C[C@@H]6OC)[C@](O)([C@@H](OC)[C@H]23)[C@@H]14, the max response was -1.58% (inactive).
For CC(C)(O)[C@H]1O[C@H]2CC[C@@]3(C)[C@@](O)(CC[C@H]4Cc5c([nH]c6ccccc56)[C@@]43C)C2=CC1=O, the max response was 0.588% (inactive).
With CCN1C[C@]2(OC(=O)c3ccccc3NC(C)=O)CC[C@H](OC)[C@@]34[C@@H]2C[C@@H]([C@@H]13)[C@@]1(O)C[C@H](OC)[C@H]2C[C@@H]4[C@]1(O)[C@H]2OC the outcome was “inactive”.
For CN1[C@H]2C[C@H](OC(=O)[C@H](CO)c3ccccc3)C[C@@H]1[C@@H](O)C2, the outcome was “inactive”.
C=CC(C)(C)c1[nH]c2cccc3c2c1C[C@@H]1[C@@H]3[C@@H](OC(C)=O)[C@H](C)CN1C was tested, and the outcome was “inactive”.
Cc1cc(C(=O)CN2CCCC2)c(C)n1-c1ccc(F)cc1 was tested, and the max response was 1.57% (inactive) and -29% (inactive).
O=C(O)c1ccnc2cc(C(OCCN3CCCCC3)c3ccccc3Cl)[nH]c12 (stereo not given) was tested, and the outcome was “inactive”.
With CCC(C)(OC(C)=O)C(=O)O[C@H]1[C@H](OC(C)=O)C[C@@H]2[C@@](C)([C@@H]3C[C@H]4C=CO[C@H]4O3)[C@H](C)C[C@H](OC(C)=O)[C@@]2(COC(C)=O)[C@@]12CO2 (stereo not given in full) the outcome was “inactive”.
In the case of C=CC(C)(O)CC/C=C(\C)C(=O)O[C@H]1[C@H](O)[C@@H](CO)O[C@@H](OC(=O)[C@]23CCC(C)(C)CC2C2=CCC4[C@@]5(C)CC[C@H](O[C@@H]6O[C@H](CO[C@@H]7OC[C@H](O)[C@H](O)[C@H]7O[C@@H]7OC[C@@H](O)[C@H](O)[C@H]7O)[C@@H](O)[C@H](O)[C@H]6O)C(C)(C)C5CC[C@@]4(C)[C@]2(C)CC3)[C@@H]1OC1OC(C)C(O[C@@H]2OC[C@@H](O)[C@H](O[C@@H]3OC[C@@H](O)[C@H](O)[C@H]3O)[C@H]2O)C(O)C1O (stereo not given in full), the outcome is reported as “inactive”.
In the case of COC(=O)C1(C)CCC(O)C2(C)c3c(O)cc(C(C)C)cc3C(O)C(OC(C)=O)C12 (stereo not given), the max response is reported as -12.7% (inactive).
In the case of OC1(c2ccc(Cl)cc2)c2ccccc2C2=NCCN21 (stereo not given), the max response is reported as 0.153% (inactive).
COc1cc(C(=O)O[C@H]2[C@@H]3C=CO[C@@H](O[C@@H]4O[C@H](CO)[C@@H](O)[C@H](O)[C@H]4O)[C@@H]3[C@@]3(CO)O[C@@H]23)ccc1O was tested, and the outcome was “inactive”.
In the case of C/C=C(\C)C(=O)OC1CC2C(CC=C3CC(OC4CC(OC)C(OC5CC(OC)C(OC6OC(C)C(OC7OC(CO)C(O)C(O)C7O)C(OC)C6O)C(C)O5)C(C)O4)CCC32C)C2(O)CCC(C(C)=O)C12C (stereo not given), the outcome is reported as “inactive”.
With CC(=O)OC12C(O)C(C)C3(O)C4C=C(C)C(=O)C4CC(CO)=CC3C1C2(C)C (stereo not given) the max response was -13.8% (inactive).
With CCC1NC(=O)C2C(Cl)C(Cl)CN2C(=O)C(C(C)O)NC(=O)CC(c2ccccc2)NC(=O)C(CO)NC1=O (stereo not given) the max response was 4.16% (inactive).
CC(=O)OC1CC(O)C2(C)C(CC(OC(C)=O)C3(C)C2CCC2(C)C(c4ccoc4)C(=O)C4OC423)C1(C)C (stereo not given) was tested, and the max response was -22.5% (inactive).
C=C(C)[C@H]1O[C@H]2CC[C@@]3(C)[C@@](O)(CC[C@H]4[C@@H]5OC(C)(C)[C@H]6C[C@@H]7C(=C)Cc8c(Cl)cc9[nH]c(c5c9c8[C@@]76O)[C@@]43C)[C@]23O[C@@H]3[C@H]1O was tested, and the max response was 4.01% (inactive).
In the case of CN(C(=O)Cc1ccccc1)C(CN1CCCC1)c1ccccc1 (stereo not given), the max response is reported as 2.22% (inactive).
With C1=C2CCCN[C@H]2[C@@H]2C[C@H]1[C@H]1CCCCN1C2 the max response was -5.08% (inactive).
For CCC(C)(C#N)O[C@@H]1O[C@H](CO)[C@@H](O)[C@H](O)[C@H]1O (stereo not given in full), the outcome was “inactive”.
CN1C(=O)c2ccccc2NC(=O)[C@]12O[C@@H]2c1ccccc1 was tested, and the max response was -12.1% (inactive).
CC1=C2C(=O)C3[C@@H](CC=C4C[C@@H](O)CC[C@@]43C)[C@@H]2CC[C@]12O[C@@H]1C[C@H](C)CN[C@H]1[C@H]2C (stereo not given in full) was tested, and the outcome was “inactive”.
With COC(=O)[C@@]12C(=O)C(C)C(=O)[C@]1(C)C(C)=C[C@H]1[C@]3(C=O)CC[C@H](OC(C)=O)C(C)(C)[C@H]3CC[C@@]12C (stereo not given in full) the outcome was “inactive”.
In the case of CC(N)Cc1c[nH]c2ccccc12 (stereo not given), the max response is reported as -7.15% (inactive).
